# Compound activity deposited in PubChem by National Center for Advancing Translational Sciences (NCATS).
# Pf Dd2 growth: Plasmodium falciparum Dd2 growth inhibition | P. falciparum Dd2 growth, SYBR Green, 72 h | Potency, µM (doses to about 28.9 µM), inactives show at the highest dose activity, negative = inhibition, actives largely listed as inhibitors | 120,000 tested, 4.3% active; active means well fitted inhibition curve with a large enough effect;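 further: plate controls were DMSO vehicle for no effect and reference drug for full effect; nearly all actives have a fitted effect of over 65% in size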
#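 Infected erythrocytes (Dd2, 0.3% parasitemia, 2.5% hematocrit final) are added to compound in RPMI-1640/Albumax II medium, grown 72 h at 37C in low oxygen, then lysed with saponin/Triton-X containing SYBR Green and read by fluorescence.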
# * hit, by the source's call; i = inactive; [ ] = another dose, or the depositor's remark. The full list was thinned out, with hits kept by preference. Potency means the concentration at half of the fitted maximal effect.
SMILES,Pf Dd2 growth
COc1ccccc1N1CCN(C(=O)c2cn(CC(C)C)c(=O)c3c2c2ccccc2n3C)CC1,7.94µM*
Cc1cn(CC(=O)N2CCN(c3cccc(Cl)c3)C(=O)C2)c(=O)[nH]c1=O,-6.1%
N#Cc1ccc(CN2CC3(C2)NC(=O)c2ccccc2O3)cc1,i
O=C(Nc1nc2n(n1)C(c1ccc(F)cc1)C=C(c1ccc(Cl)cc1)N2)c1ccco1 (stereo not drawn),8.91µM*
Cc1nc2c(c(-c3ccc(O)cc3)n1)CN(C(=O)c1ccc(F)cc1)CC2,i
O=C(NC1CCCC1)c1ccc2c(c1)N(Cc1ccccc1F)C(=O)c1ccccc1S2,i
CCn1nccc1C(=O)NCCC1CCN(C(=O)Nc2ccccc2F)CC1,7.6%
CCN1CCN(Cc2c(O)ccc3cc(-c4ccc(OC)cc4)c(=O)oc23)CC1,5.62µM*
CO[C@H]1C(=O)N(C(C)C)[C@H]1C1CCN(C(=O)c2sc(C)nc2C)CC1,18.7%
CC(C)NC(=O)N[C@H]1CCN2C(=O)c3cc(-c4ccc(Cl)cc4)ccc3NC(=O)[C@H]12,-6.7%[44.1 µM]
COc1ccccc1NC(=O)Nc1cccc(-c2ccc(N3CCOCC3)nn2)c1,i
Cc1noc([C@H]2CCN(C(=O)NCc3ccccc3)C[C@H]2NC(=O)C2CCOCC2)n1,15.4%
Cc1ccc(-n2cccc2CC(=O)N2CCCC(C)C2)cc1 (stereo not drawn),i
CCCn1cc(S(=O)(=O)c2ccccc2)c(=O)c2cc(F)c(N3CCCCCC3)cc21,11.2µM*
Cc1ccc(CN2Cc3[nH]cnc3C[C@H]2c2nc(C(C)C)no2)cc1,i
COCC1CCN(C(=O)c2coc(COc3cccc(F)c3)n2)C1 (stereo not drawn),-1.8%
Cn1nccc1C(=O)N1CCCC(c2nc(C3CCOCC3)no2)C1 (stereo not drawn),29.0%
Cc1cc(C)c(NC(=O)CSc2nc(-c3ccc(F)cc3)nc3c2Cc2c(CO)cnc(C)c2O3)c(C)c1,10.7%
O=C(c1cncnc1)N1CC[C@H](c2nc3ccc(F)cc3[nH]2)C1,0.3%[44.1 µM]
COc1ccc(NC(=O)Cn2cc(S(=O)(=O)c3ccc(C)cc3)c(=O)c3ccccc32)cc1OC,-14.8%
O=C(CN1C(=O)C2(SCC(=O)N2c2cccc(Cl)c2)c2ccccc21)NCc1ccccc1 (stereo not drawn),11.2µM*
O=C1COc2ccc(-c3cn[nH]c3)nc2CN1Cc1ccc(C(F)(F)F)cc1,i
Cn1cc(CN2C[C@H](C(=O)Nc3cccnc3)C[C@@H]2c2cccc(C(F)(F)F)c2)cn1,i
CN(C)c1cccc(C(=O)NC2CCN(c3cc(-c4cccs4)[nH]n3)C2)c1 (stereo not drawn),i
CCNC(=O)[C@@H]1CCCN1C(C)(C)C(=O)NC,-1.8%[44.1 µM]
SMILES,Pf Dd2 growth
CN1CC(=O)N(c2ccccc2F)Cc2c(NC3CCOC3)ncnc21 (stereo not drawn),26.9%
Cc1nnc2ccc(NCC(C)C)nn12,0.8%
CC(=O)N1CC2(CCN(C3COC3)CC2)Cc2ccccc21,108.3%
CCOC(=O)c1[nH]c2c(c1Cc1ccccc1C)C(=O)CC(c1cc(OC)ccc1OC)C2 (stereo not drawn),5.01µM*
O=c1oc2c(CN3CCN(CCO)CC3)c(O)ccc2cc1-c1ccccc1,-16.8%
C=CCN(C)C(=O)[C@@H](C)C1CC[C@@]2(C)Cc3sc(-c4cccnc4)nc3[C@@H](C)[C@@H]2[C@H]1O (stereo partly drawn),i
CC(C)CCNC(=O)C1CC(=O)N(c2n[nH]c3ccccc23)C1 (stereo not drawn),-3.9%
COc1ccc(C(=O)N[C@@H]2C=C[C@@H](c3c(C)nn(-c4ccc(C(F)(F)F)cc4)c3C)C2)cc1,-6.7%
CCc1ccccc1NC(=O)N1CCc2cc(OC)c(OC)cc2C1CC(=O)OC (stereo not drawn),i
CC(=O)c1ccc(N2CCC(Oc3ccc(C)cc3)(C(=O)O)CC2)nc1,-4.3%
C=CCOC(=O)C1=C(C)N(Cc2cc(F)cc(F)c2)C(=O)CC1c1ccccc1Cl (stereo not drawn),i
COCCNC(=O)C1COC2(CCN(C(=O)C3CC3)CC2)N1C(=O)c1cccc(OC)c1 (stereo not drawn),14.7%
Cc1cnc(CC2CCN(S(=O)(=O)Cc3ccccc3)C2)n1C(C)C (stereo not drawn),4.47µM*
O=C(C[C@H]1NC(=O)c2ccccc2NC1=O)NC1CCN(Cc2ccc(F)cc2)CC1,-4.5%
C[C@H](N)C(=O)N1CCC(n2nccc2NC(=O)c2ccc3c(c2)OCO3)CC1,-2.9%
Cc1ccc2nc(N(Cc3cccnc3)C(=O)c3ccc4c(c3)OCCO4)sc2c1,i
Cn1cc(NC(=O)C[C@H]2NC(=O)c3ccccc3NC2=O)cn1,-19.6%
O=C(NCC1CC1)c1cn(C2CN(S(=O)(=O)c3cccc(F)c3)C2)nn1,-8.3%
OCC1CN(C2CCC2)CC12CCN(Cc1ccc(F)cc1)CC2 (stereo not drawn),12.6µM*
O=C(c1cccc(N2CCNC2=O)c1)N1CCCC(CCc2ccccc2F)C1 (stereo not drawn),-21.6%
CCOC(=O)C1CCN(Cc2ccccc2OCC(O)CN(C)C2CCCCC2)CC1 (stereo not drawn),10µM*
O=C(NCCc1cnc[nH]1)c1ccc2nc(-c3ccc(F)cc3)cn2c1,10µM*
CCn1ccnc1C1CCN(C(=O)c2cccc(N3CCNC3=O)c2)CC1,i
Cc1ccc(Cl)cc1N1CCN(C(=O)CCS(=O)(=O)c2cc(Br)cc3c2N(C(=O)C2CC2)CC3)CC1,10µM*
COCCOC1CCOC2(CCN(C(=O)c3ccc(OC)cc3)CC2)C1 (stereo not drawn),i
SMILES,Pf Dd2 growth
CN1CC(C(=O)N2CCc3c(nc(-c4ccncc4)nc3N(C)C)C2)CC1=O (stereo not drawn),-2.6%
COc1ccccc1NC(=O)c1c(C)oc2ccn(Cc3ccc(F)cc3)c(=O)c12,i
CC(=O)NC[C@@H]1C=C(C)[C@H](CC(=O)NCc2cccnc2)C[C@H]1C(C)C,40.2%[44.1 µM]
CN(C)c1nc2c(c(=O)[nH]1)CCN(Cc1cc(F)ccc1F)CC2,18.9%[5.79 µM]
CCOC(=O)CC1CCCCN1C(=O)CCC1(Cc2ccc3ccccc3c2)CCC(=O)N1 (stereo not drawn),-9.5%
COc1ccccc1C(=O)N1[C@@H]2CC[C@H]1CC(NC(=O)c1cnc(C)cn1)C2 (stereo partly drawn),-19.3%
Cc1nc(-c2ccc(F)cc2)n(CC(=O)Nc2cc(C(F)(F)F)ccc2Cl)c(=O)c1CCO,11.2µM*
O=C1CCN(Cc2cccnc2)CCCC(C(=O)NC2CCCC2)CCN1 (stereo not drawn),-2.9%
COc1cccc(C(=O)N2CCC(N3CC4CCCN4C3=O)CC2)c1 (stereo not drawn),14.1%[44.1 µM]
CCN1c2cc(C(=O)Nc3cccc(C)c3)ccc2C(=O)N2CCCCC21 (stereo not drawn),i
COc1ccc(C2(C(=O)N3CCCC(Cc4nc(C5CCOCC5)no4)C3)CC2)cc1 (stereo not drawn),8.3%
CCCN(Cc1ccc(F)cc1)C(=O)c1cnc(-c2ccc(C)cc2)[nH]c1=O,18.9%
O=C(c1cc2c(Cl)nc3ccccc3c2s1)N1CCCCC1,11.5%
O=C(NC1CCCC1)N1CCCCC12Cc1ccccc1NC2=O (stereo not drawn),-1.7%[44.1 µM]
Cn1nccc1C(=O)N1CCCCCC1c1nc(C2CC2)no1 (stereo not drawn),-23.1%
O=C(CCC[C@@H]1[C@H]2CCCN3CCC[C@@H](CN1C(=O)c1cc(F)ccc1F)[C@@H]23)N1CCOCC1,-4.1%
CCS(=O)(=O)Nc1ccc(C2(C(=O)NCc3cccc(Cl)c3)CCC2)cc1,-27.2%
